The source of these data is PubChem BioAssay (EPA / NIEHS).

A short description of test [1]: CEETOX_H295R_OHPROG: CeeTox H295R High-throughput Steroidogenesis Assay for OH-Progesterone (OHPROG) (AID 2283435).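 On AC50: human adrenal H295R cells primed 48 h with 10 µM forskolin; 17alpha-hydroxyprogesterone secreted into medium measured by HPLC-MS/MS.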 Particulars: actives raise or lower the signal. Summed up: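 Human adrenocortical H295R cells, passage 10 or lower, were treated with chemical for 48 h after forskolin priming, and hormone output in the medium was quantified by LC-MS/MS.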
A short description of test [2]: CEETOX_H295R_CORTIC: CeeTox H295R High-throughput Steroidogenesis Assay for Corticosterone (CORTIC) (AID 2283437).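 On AC50: human H295R adrenal cells prestimulated with forskolin before chemical exposure.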 Particulars: actives raise or lower the signal. Summed up:
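Medium corticosterone was quantified by tandem mass spectrometry following 48 hours of chemical exposure (0.1% DMSO) in human H295R cells previously stimulated 48 hours with 10 uM forskolin. Viability checked by MTT; chemicals diluted and retested when viability fell below 70%.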

The nature of test [3]: CEETOX_H295R_CORTISOL: CeeTox H295R High-throughput Steroidogenesis Assay for Cortisol (AID 2283438).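 Further: cortisol secreted into medium quantified by LC-MS/MS.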 The settings on record: actives raise or lower the signal. The method in brief:
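Steroidogenesis in H295R, per modified OECD 456: 48 h forskolin (10 uM), then 48 h exposure, 0.1% DMSO. Cortisol by extraction and tandem MS; viability by MTT (570/650 nm); cytotoxic chemicals diluted and re-tested.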

A short description of test [4]: CEETOX_H295R_DOC: CeeTox H295R High-throughput Steroidogenesis Assay for DOC (AID 2283439). Particulars: actives raise or lower the signal. Summed up:
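H295R, fsk 10 uM ×48 h pre, cmpd ×48 h (0.1% DMSO). Media → MTBE extr. → LC-MS/MS, DOC. Bidirectional fit vs DMSO; MTT viability same wells, re-test diluted if <70%.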

Test [5] can be described thus: CEETOX_H295R_ESTRADIOL: CeeTox H295R High-throughput Steroidogenesis Assay for Estradiol (AID 2283440).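 Further: estradiol secreted into medium quantified by LC-MS/MS after dansyl derivatisation.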 Particulars: actives raise or lower the signal. Summed up: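 H295R, 48 h forskolin (10 uM) prestim → 48 h compound, 0.1% DMSO final. Estradiol in medium: MTBE extraction, dansyl chloride derivatization, LC-MS/MS. Fit bidirectional vs DMSO baseline; MTT viability in same wells.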

A short description of test [6]: CEETOX_H295R_ESTRONE: CeeTox H295R High-throughput Steroidogenesis Assay for Estrone (AID 2283441).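 Further: estrone secreted into medium measured by LC-MS/MS after dansyl derivatization.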 The settings on record: actives raise or lower the signal. The method in brief:
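Forskolin-stimulated H295R cells are treated 48 h with chemical, and estrone in the medium is measured by LC-MS/MS. Activity is fitted in both directions relative to DMSO controls, with chemicals diluted until MTT viability reaches at least 70%.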

Test [7] is described as follows: CEETOX_H295R_PROG: CeeTox H295R High-throughput Steroidogenesis Assay for Progesterone (PROG) (AID 2283442).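 On AC50: human H295R adrenal cells primed with 10 µM forskolin before dosing.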 The settings on record: actives raise or lower the signal. Summed up:
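Progesterone read-out: HPLC-MS/MS on MTBE extracts of conditioned medium after 48 h chemical exposure of forskolin-primed (10 uM, 48 h) H295R cells. Gain or loss of signal was fitted relative to DMSO baseline.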

Read-out in test [8]: Fatty acid synthase (Homo sapiens) (UniProt P49327)
The test is described as follows: LTEA_HepaRG_FASN: Life Technologies and Expression Analysis (LTEA) Assay for Fatty Acid Synthase (FASN) using HepaRG (AID 2283448).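 On AC50: differentiated human HepaRG liver cells in serum-free induction medium.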 Particulars: mRNA level, 48 h; actives raise or lower the signal. The method in brief: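 In human HepaRG cultures, 48 h chemical exposure (up to 100 uM, 0.5% DMSO) preceded TaqMan qRT-PCR of FASN.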

Read-out in test [9]: Tumor necrosis factor receptor superfamily member 6 (Homo sapiens) (UniProt P25445)
Description: LTEA_HepaRG_FAS: Life Technologies and Expression Analysis (LTEA) Assay for Fas cell surface death receptor (FAS) using HepaRG (AID 2283447). Particulars: mRNA level, 48 h; actives raise or lower the signal. The method in brief:
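FAS transcript level was measured by TaqMan qRT-PCR against three housekeeping genes after 48 h chemical exposure. Cells were HepaRG, 0.5% DMSO vehicle, with a top concentration of 100 uM and half-log dilutions over eight points, in duplicate.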

A short description of test [10]: CEETOX_H295R_ANDR: CeeTox H295R High-throughput Steroidogenesis Assay for Androstenedione (ANDR) (AID 2283436). The settings on record: actives raise or lower the signal. The method in brief: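 Medium from 48 h chemical-treated H295R adrenal cells was extracted with MTBE and androstenedione measured by LC-MS/MS. Activity was fit in both directions relative to DMSO. Cytotoxic concentrations were re-tested after dilution until MTT viability reached ≥70%.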

Usually AC50 stands for the midpoint of the concentration-response curve, whichever way the signal moves.

Where “and” joins values, the source holds several entries; their conditions need not be identical. Identical values can stand only once. Calls of active or inactive are those of the source. How the source made its calls: active means hit-call score of the fitted dose curve at least 0.9, where 1 is the maximum; inactive means score below 0.9.

Sequence of Fatty acid synthase (Homo sapiens) (P49327 whole entry, looked up): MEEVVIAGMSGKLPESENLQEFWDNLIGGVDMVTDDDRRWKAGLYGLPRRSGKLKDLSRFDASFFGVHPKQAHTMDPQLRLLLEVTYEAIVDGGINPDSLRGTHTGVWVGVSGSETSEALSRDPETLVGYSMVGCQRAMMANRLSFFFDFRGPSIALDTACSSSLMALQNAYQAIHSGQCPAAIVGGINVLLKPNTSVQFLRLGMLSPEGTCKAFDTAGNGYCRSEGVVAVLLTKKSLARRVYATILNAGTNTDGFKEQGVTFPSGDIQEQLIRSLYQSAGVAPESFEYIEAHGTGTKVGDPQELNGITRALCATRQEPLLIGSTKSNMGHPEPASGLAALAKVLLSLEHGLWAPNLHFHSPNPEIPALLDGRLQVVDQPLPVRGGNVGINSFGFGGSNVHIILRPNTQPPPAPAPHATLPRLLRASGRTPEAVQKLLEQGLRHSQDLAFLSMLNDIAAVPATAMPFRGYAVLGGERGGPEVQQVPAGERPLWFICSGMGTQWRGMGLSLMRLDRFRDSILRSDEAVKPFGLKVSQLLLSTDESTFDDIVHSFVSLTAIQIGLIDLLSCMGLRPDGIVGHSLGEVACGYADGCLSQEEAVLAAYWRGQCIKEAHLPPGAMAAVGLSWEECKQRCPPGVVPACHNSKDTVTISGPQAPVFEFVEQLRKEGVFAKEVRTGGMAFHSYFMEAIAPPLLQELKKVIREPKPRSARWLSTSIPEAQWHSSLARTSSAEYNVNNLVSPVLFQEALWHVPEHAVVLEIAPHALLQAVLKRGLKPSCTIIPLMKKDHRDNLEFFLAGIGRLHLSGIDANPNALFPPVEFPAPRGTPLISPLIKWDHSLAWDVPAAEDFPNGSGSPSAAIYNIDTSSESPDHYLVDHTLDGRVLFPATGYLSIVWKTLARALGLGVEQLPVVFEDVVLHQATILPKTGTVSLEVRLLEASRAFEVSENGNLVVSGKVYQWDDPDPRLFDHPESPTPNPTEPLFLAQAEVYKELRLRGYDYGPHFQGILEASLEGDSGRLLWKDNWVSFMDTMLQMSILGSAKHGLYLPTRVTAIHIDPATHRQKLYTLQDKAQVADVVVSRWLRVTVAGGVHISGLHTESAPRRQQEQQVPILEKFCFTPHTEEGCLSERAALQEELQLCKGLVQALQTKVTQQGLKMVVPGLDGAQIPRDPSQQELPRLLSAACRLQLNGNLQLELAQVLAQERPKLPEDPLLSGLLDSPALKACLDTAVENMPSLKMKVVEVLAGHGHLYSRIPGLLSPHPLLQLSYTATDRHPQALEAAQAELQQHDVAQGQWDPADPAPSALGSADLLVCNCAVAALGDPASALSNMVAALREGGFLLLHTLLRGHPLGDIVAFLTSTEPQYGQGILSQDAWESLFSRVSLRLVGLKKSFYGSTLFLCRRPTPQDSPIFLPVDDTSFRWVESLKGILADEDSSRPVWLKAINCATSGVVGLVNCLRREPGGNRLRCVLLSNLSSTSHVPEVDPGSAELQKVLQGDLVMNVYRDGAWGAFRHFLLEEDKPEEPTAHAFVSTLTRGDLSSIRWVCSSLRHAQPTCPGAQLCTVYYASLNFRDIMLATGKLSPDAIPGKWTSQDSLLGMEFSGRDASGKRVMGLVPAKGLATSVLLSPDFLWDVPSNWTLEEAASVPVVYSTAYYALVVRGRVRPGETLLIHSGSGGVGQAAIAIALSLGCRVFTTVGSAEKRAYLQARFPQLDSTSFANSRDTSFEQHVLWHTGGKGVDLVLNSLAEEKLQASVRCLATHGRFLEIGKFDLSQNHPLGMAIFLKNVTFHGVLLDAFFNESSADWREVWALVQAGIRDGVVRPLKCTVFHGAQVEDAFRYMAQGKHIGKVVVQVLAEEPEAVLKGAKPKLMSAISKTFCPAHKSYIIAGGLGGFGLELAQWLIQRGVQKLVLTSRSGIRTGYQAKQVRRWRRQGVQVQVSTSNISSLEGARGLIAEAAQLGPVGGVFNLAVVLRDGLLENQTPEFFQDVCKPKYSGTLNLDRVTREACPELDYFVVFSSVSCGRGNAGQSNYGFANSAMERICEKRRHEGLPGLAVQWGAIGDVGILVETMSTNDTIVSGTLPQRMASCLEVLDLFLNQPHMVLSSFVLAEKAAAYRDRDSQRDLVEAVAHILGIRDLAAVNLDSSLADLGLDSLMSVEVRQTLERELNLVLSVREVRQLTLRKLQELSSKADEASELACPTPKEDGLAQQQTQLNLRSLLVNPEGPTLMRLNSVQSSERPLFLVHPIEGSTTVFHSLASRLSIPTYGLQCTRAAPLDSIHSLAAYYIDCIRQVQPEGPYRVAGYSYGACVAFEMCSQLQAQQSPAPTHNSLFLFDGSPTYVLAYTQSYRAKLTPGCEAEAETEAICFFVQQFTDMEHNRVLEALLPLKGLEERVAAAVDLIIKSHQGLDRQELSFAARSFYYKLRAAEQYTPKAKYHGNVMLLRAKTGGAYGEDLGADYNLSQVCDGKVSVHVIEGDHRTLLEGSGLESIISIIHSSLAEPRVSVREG

In the case of `C#CCOC(=O)[C@@H](C)Oc1ccc(Oc2ncc(Cl)cc2F)cc1`, the AC50 was 9.84 µM (active) in test [1], 6.87 µM (active) in test [4], 9.01 µM (active) in [7] and 13.3 µM (active) in [8]. In addition, the call in [2], in test [3], in test [5] and in test [6] was inactive.

For the compound `O=C(Nc1ccc([N+](=O)[O-])cc1Cl)c1cc(Cl)ccc1O`, the compound was called inactive in test [1], in [2], in test [3], in test [4], in test [5] and in [6]. For the same compound, the result in test [7] was inactive. For the same compound, the AC50 in [9] is 3.08 µM (active); in [8] it was 2.94 µM (active).

As for `Oc1ccc(C(c2ccc(O)cc2)C(Cl)(Cl)Cl)cc1`, the AC50 in test [1] was 10 µM (active); in test [3], 0.399 µM (active); in test [4] it was 0.207 µM (active); in [7] it was 0.848 µM (active); in test [8], 88.8 µM (active). Also, the compound was called inactive in [2].

For the compound `S=C([S-])NCCNC(=S)[S-].[Mn+2]`, the outcome in test [1], in test [2], in test [3], in [4] and in test [7] was inactive. In addition, the half-maximal activity concentration (AC50) in test [8] was 2.55 µM (active).

With `CCNc1nc(N)nc(Cl)n1`, the compound was classed as inactive in test [1], in test [7], in test [9] and in test [8].

On to `CCCN(CCC)C(=O)SCC`, for which the compound was classed as inactive in [1], in test [10], in [2], in test [3], in test [4] and in test [5]. The result in test [6], in test [7] and in test [8] was inactive.

Take `C[C@]12C[C@H](O)[C@H]3[C@@H](CCC4=CC(=O)CC[C@@]43C)[C@@H]1CC[C@@H]2C(=O)CO`: the values for the concentration at half-maximal activity (AC50) in test [1] and in test [2] were 72.2 µM (active) and 1.04 µM (active), respectively. For the same compound, the call in test [3], in [4], in test [6] and in test [8] was inactive.

As to `CCCCOC(=O)[C@@H](C)Oc1ccc(Oc2ccc(C(F)(F)F)cn2)cc1`, the compound was called inactive in test [1], in [2], in [3], in test [4], in test [5] and in test [6]. Besides, the compound was called inactive in test [7], in [9] and in test [8].

Regarding `S=C(S)NCCNC(=S)S.[Mn+2].[S-]C([S-])=NCCN=C([S-])[S-].[Zn+2]`, the compound was classed as inactive in test [1], in test [2], in test [3], in [4] and in test [7]. The AC50 in test [8] is 1.14 µM (active) and 714 nM (active) and 1.11 µM (active).
